Source: PubChem BioAssay
Shown are actives, neighbours in structure and some others; about 4% of the full set was active somewhere.
FBA Mtb inh: inhibitors of M. tuberculosis fructose-bisphosphate aldolase. P9WQA3. purified M. tuberculosis FBA, fluorescence read-out. inhibition, % at 1 µM. 360,000 tested, 2.3% active. AID 588726; in the data active = inhibition above about 27%;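 also: 0% = vehicle and 100% = reference inhibitor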
Target sequence (P9WQA3 whole entry, looked up): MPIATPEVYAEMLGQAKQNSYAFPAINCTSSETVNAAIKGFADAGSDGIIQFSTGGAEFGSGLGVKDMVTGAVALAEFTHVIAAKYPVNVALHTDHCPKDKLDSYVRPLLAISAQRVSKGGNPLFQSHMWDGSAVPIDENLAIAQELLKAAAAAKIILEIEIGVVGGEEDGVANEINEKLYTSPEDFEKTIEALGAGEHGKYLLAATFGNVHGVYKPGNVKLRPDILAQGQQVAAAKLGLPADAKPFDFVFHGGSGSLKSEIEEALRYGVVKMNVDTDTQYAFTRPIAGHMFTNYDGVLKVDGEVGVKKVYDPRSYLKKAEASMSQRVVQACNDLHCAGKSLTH
MazF activator: increases E. coli MazEF RNase cleavage of RNA. AID 504720. P0AE70. 350,000 tested, 0.32% active. activation, % at 20 µM. FAM/BHQ RNA-DNA oligo cleavage fluorescence, 5 h; in the data active = activation above about 50%
Target sequence (P0AE70 whole entry, looked up): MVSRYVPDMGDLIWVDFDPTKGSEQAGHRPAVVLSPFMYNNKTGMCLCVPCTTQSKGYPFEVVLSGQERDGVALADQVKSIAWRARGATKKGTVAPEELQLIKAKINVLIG
GDH-TPI counter-1: counter-screen for M. tuberculosis FBA inhibitors: GDH-TPI coupled enzymes; GDH-TPI coupled enzyme counterscreen, NADH absorbance; inhibition, % at 4.8 µM; 360,000 tested, 1.2% active; in the data active = inhibition above about 30%;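 also: 0% = DMSO wells and 100% = wells lacking the enzyme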
Mtb bLac sens: beta-lactam sensitization of Mtb H37Rv. inhibition, % at 25 µM. M. tuberculosis H37Rv growth with meropenem, percent inhibition. AID 434955. 330,000 tested, 0.27% active;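 also: growth measured after seven days incubation then overnight dye step; 0% = bacteria only wells and 100% = bacteria with antibiotic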
CCHF vOTU inh: blocks the CCHF virus ovarian tumor domain protease; CCHFV vOTU protease, Pep-AMC fluorescence; inhibition, % at 11.5 µM; 370,000 tested, 0.55% active; in the data active = inhibition above about 30%; also: 0% = vehicle wells with enzyme and 100% = no enzyme wells
Mtb FBA confirm: Mtb FBA inhibition, confirmed. shares compounds with FBA Mtb inh. purified M. tuberculosis FBA, fluorescence read-out. inhibition, % at 1 µM. 5,600 tested, 78% active; in the data active = inhibition above about 27%;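 also: 0% = vehicle wells and 100% = reference inhibitor wells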
GDH-TPI counter-2: counter-screen for M. tuberculosis FBA inhibitors: GDH-TPI coupled enzyme inhibition. shares compounds with FBA Mtb inh. GDH-TPI coupled enzyme counterscreen, fluorescence. inhibition, % at 1 µM. 5,600 tested, 81% active; in the data active = inhibition above about 10%
GDH-TPI DR: counter-screen for M. tuberculosis FBA inhibitors: GDH-TPI dose response | shares compounds with FBA Mtb inh | AID 652145 | 170 tested, 79% active | GDH-TPI coupled enzyme assay, fluorescence, artifact counterscreen | IC50, µM
Starred values were filed as active, the others as inactive; ? = inconclusive; . = no result shown; + = active, no number. Unless noted, no rule for the calls is given here.

SMILES	FBA Mtb inh	MazF activator	GDH-TPI counter-1	Mtb bLac sens	CCHF vOTU inh	Mtb FBA confirm	GDH-TPI counter-2	others
CCN(CC)CCCNC(=O)c1cn(C)c(=O)c2c1c1ccccc1n2C	30*	0	5	5	6	83*	71*
CN1CC=C2C(C#N)=C(N)C(C#N)(C#N)[C@H](c3cccc(Cl)c3)C2C1 (stereo not given in full)	28*	11	12	-10	-37	9	0
CC1CCC2(CCC(=O)N2CCCOC(=O)NC(C)(C)C)CC1 (stereo not given)	.	.	.	.	11	.	.
CCN1C[C@]2(COC)CC[C@H](O)[C@]34C1[C@](O)([C@@H](OC)[C@H]23)[C@@]1(O)C[C@H](OC)[C@H]2C[C@@H]4[C@@H]1[C@H]2OC	1	11	-10	0	-2	.	.
Cc1ccc(S(=O)(=O)N2CCCC(C(=O)Nc3c(C)n(C)n(-c4ccccc4)c3=O)C2)cc1 (stereo not given)	.	.	.	.	9	.	.
CCCCc1cc(=O)oc2cc(C)cc(OCC(=O)NCc3ccncc3)c12	81*	2	7	-9	-22	139*	108*
CCOC(=O)c1sc2nc(N3CCCC3)c3c(c2c1N)CC(C)(C)OC3	11	13	29	?	-5	.	.
COC(=O)[C@]12C[C@H](CC(=O)N3CCN(C(=O)C4CC4)CC3)C(=O)N(Cc3ccco3)C1=C[C@H](C1CCCC1)O[C@@H]2C	.	.	.	.	-9	.	.
N#Cc1c(N)n(CCOC(=O)c2cccc(Br)c2)c2nc3ccccc3nc12	45*	14	6	-6	-12	50*	34*
Nc1nc2ccccc2nc1N	51*	-3	3	7	4	69*	61*
CCOc1ccc(NC(=O)Nc2cc(-c3ccccc3)sc2C(=O)OC)cc1	1	3	10	0	-8	.	.
S=c1[nH]nc(-c2c[nH]c3ccccc23)o1	50*	2	3	0	6	0	-2
CCOC(=O)c1ccc(Oc2coc3cc(O)ccc3c2=O)cc1	28*	-2	7	2	-33	161*	123*
O=C(COC(=O)c1ccccc1NCCO)Nc1cccc(S(=O)(=O)NC2=NCCCCC2)c1	53*	0	9	4	-78	-5	-7
CC1(C)CC(=O)c2cc(OCC(=O)NCCN3CCOCC3)ccc2O1	34*	12	3	-1	-49	57*	40*
Cc1nc(N2CCc3ccccc3C2)[nH]c(=O)c1Cc1ccccc1	-2	-4	-1	4	0	.	.
CSc1nc(N)c2c3c(sc2n1)CN(C)CC3	39*	-10	21	-2	-18	48*	34*
CCOC(=O)CC[C@@H]1CC[C@]2(CCCN(C(=O)c3ccccc3)C2)O1	.	.	.	.	-7	.	.
Cc1c(OCC(=O)NC(Cc2ccc(Cl)cc2)C(=O)O)ccc2c3c(c(=O)oc12)CCC3 (stereo not given)	6	4	7	-11	-7	.	.
COc1ccc2cc(C(=O)NCc3ccccc3)[nH]c2c1	6	0	-6	-2	0	.	.
Cc1c(Br)c(O)c(Br)c(O)c1/C=N/n1c(-c2ccccc2)n[nH]c1=S	3	-3	19	2	.	.	.
c1ccc2sc(Nc3nc4cc5c(cc4s3)OCO5)nc2c1	29*	10	16	87	1	2	-3
CCOc1ccc(-c2cc3cc(OC)c(OC)cc3c(C)n2)cc1	28*	7	2	11	-9	60*	43*
Cc1cccc(S(=O)(=O)c2c(N)n(Cc3ccco3)c3nc4ccccc4nc23)c1	101*	-113	7	3	-76	76*	61*
C/C(=N\NC(=O)c1cc(C)oc1C)c1ccc(C)c([N+](=O)[O-])c1	-2	-13	7	5	5	.	.
SMILES	FBA Mtb inh	MazF activator	GDH-TPI counter-1	Mtb bLac sens	CCHF vOTU inh	Mtb FBA confirm	GDH-TPI counter-2	others
COc1ccc(/C=C2\N=C(c3ccc(C)cc3)OC2=O)cc1	0	5	7	99	-3	.	.
COc1ccc2c(c1)sc1nc(=O)ccn12	49*	-16	-12	3	-26	117*	106*
CCC1S/C(=N/N=C/c2cccs2)NC1=O (stereo not given)	-2	1	30	52	18	.	.
COc1ccc2oc(C(=O)NC3CCCCC3)c(C)c2c1	28*	-6	7	0	7	41*	27*
CC(=O)c1c(C)[nH]c(C(=O)COc2ccc3ccc(=O)oc3c2)c1C	50*	-1	19	-14	-46	92*	51*
O=C(O)CNc1ccccc1C(=O)O	58*	1	7	3	-39	-5	-4
Cc1ccc(CCNC(=O)c2coc3nc4ccccc4nc23)cc1	58*	90*	10	-8	0	99*	72*
Cc1c(OC(C)C(=O)NCc2ccncc2)ccc2c3c(c(=O)oc12)CCCC3 (stereo not given)	34*	8	12	99	-10	0	-3
Nn1c(SCC(=O)Nc2ccc(OCc3ccccc3)cc2)nnc1-c1cc(-c2ccc(F)cc2)n[nH]1	.	.	.	.	-9	.	.
CCCCNc1c(-c2ccc(OC)c(SC(C)CC)c2)nc2ccc(C)cn12 (stereo not given)	41*	-8	-2	97	1	74*	87*
CCN1CCSc2ccc(C(=O)NCc3ccc(OC(C)C)cc3)cc21	42*	-5	15	-4	-40	81*	56*
c1coc(-c2ccnc3ncnn23)c1	93*	0	23	-1	-30	94*	74*
COc1ccccc1C(=O)NCCCN1CCCC1=O	-1	-3	-11	-4	0	.	.
N#Cc1c(Cl)nc(Cl)c2c1CCN(Cc1ccccc1)C2	93*	-12	1	0	-84	+	+
O=C(NCCc1ccccc1)OCc1cn(Cc2ccccc2F)nn1	.	.	.	.	-1	.	.
Cn1c(N)nc2ccccc2c1=O	28*	1	-1	-13	-24	34*	22*
COc1ccc(C(=O)c2oc3ccc(OC)cc3c2N)cc1	9	9	20	88	17	.	.
COC(=O)c1cccc(N(CC(=O)NC2CCCC2)C(=O)CNC(=O)c2cccs2)c1	-3	8	-1	-2	-17	.	.
COC(=O)c1ccc(S(=O)(=O)N2CCC(NC(=O)Cc3ccccc3)CC2)cc1	.	.	.	.	-5	.	.
Fc1ccc2nc(Nc3nc4cc5c(cc4s3)OCCO5)sc2c1	59*	8	16	61	-2	75*	63*
Nc1c(C(=O)OCC2CCCO2)c2nc3ccccc3nc2n1C1CCCC1 (stereo not given)	49*	7	10	87	-97	82*	58*
O=S1(=O)c2ccc(N3CCC[C@@H]3CO)cc2O[C@H]2CCN1C2	.	.	.	.	-9	.	.
N#Cc1ccc(Sc2ccccn2)c([N+](=O)[O-])c1	0	14	10	-2	5	.	.
C[C@@H]1C(=O)N2N=Cc3cc4ccccc4cc3[C@H]2N2N=Cc3cc4ccccc4cc3[C@@H]12	.	.	.	.	22	.	.
